A short description of assay [1]: qHTS assay to identify small molecule agonists of the peroxisome proliferator-activated receptor delta (PPARd) signaling pathway - cell viability counter screen (AID 743211). Also: nearly all actives have a fitted effect of over 55% in size. Also: potency is read from the fitted curve at half-maximal effect. A digest of the protocol:
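PPARd-bla HEK293H cells (UAS-beta-lactamase reporter) were treated with compounds for 17 h at 37 C. Viability was then read in the same wells by CellTiter-Glo luminescence after 30 min at room temperature.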
For orientation: qHTS replaces the single test concentration by a dilution series.

Assay [2] addresses Peroxisome proliferator-activated receptor delta (Homo sapiens) (UniProt Q03181). The experiment in a line: qHTS assay to identify small molecule agonists of the peroxisome proliferator-activated receptor delta (PPARd) signaling pathway (AID 743212; calls by dose curve). The method in brief: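 HEK293H PPARd-bla cells; 5 h preincubation 37 C/5% CO2; compound (DMSO) 37 C; LiveBLAzer B/G FRET substrate 2 h RT; fluorescence intensity.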

Assay [3] can be described thus: qHTS assay to identify small molecule antagonists of the peroxisome proliferator-activated receptor delta (PPARd) signaling pathway - cell viability counter screen (AID 743213). Also: nearly all actives have a fitted effect of over 50% in size. The method in brief:
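Luminescence from CellTiter-Glo, added after the bla read and incubated 30 min at room temperature, gives viability of HEK293H PPARd-bla cells exposed to compounds for 17 h at 37 C with 300 nM L165041.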

Assay [4] has as its target Peroxisome proliferator-activated receptor delta (Homo sapiens) (UniProt Q03181). Put plainly: qHTS assay to identify small molecule antagonists of the peroxisome proliferator-activated receptor delta (PPARd) signaling pathway (AID 743215; active = well fitted inhibition curve with a large enough effect in the signal ratio in the repeat runs, not every such curve was filed as active; the % refers to the signal ratio;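 also: cells stimulated with agonist L165041 at 300 nM final during compound exposure; series mostly up to about 62 µM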). The method in brief:
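PPARd-bla HEK293H cells (UAS-bla reporter) preincubated 5 h, then given compound plus 300 nM final L165041 agonist for 17 h at 37 C. Beta-lactamase activity read by LiveBLAzer B/G FRET substrate fluorescence after 2 h at room temperature.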

Assay [5] is described as follows: qHTS assay to identify small molecule agonists of the farnesoid-X-receptor (FXR) signaling pathway - cell viability counter screen (AID 743218). Also: nearly all actives have a fitted effect of over 45% in size. A digest of the protocol: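 FXR-UAS-bla HEK 293T cells exposed to compounds for 16 h at 37C. Cytotoxicity read in the same wells by CellTiter-Glo luminescence after 30 min at room temperature, following the beta-lactamase FRET read.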

Assay [6] is described as follows: qHTS assay to identify small molecule antagonists of the farnesoid-X-receptor (FXR) signaling pathway - cell viability counter screen (AID 743221; active = well fitted cell-killing curve with a large enough effect in the repeat runs, not every such curve was filed as active; also: nearly all actives have a fitted effect of over 50% in size). The method in brief: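 FXR-UAS-bla HEK 293T cells were treated with test compounds plus chenodeoxycholic acid (50 uM final) for 16 h at 37 C. Cell viability in the same wells was then read as CellTiter-Glo luminescence after 30 min at room temperature.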

The target in assay [7] is Vitamin D3 receptor (Homo sapiens) (UniProt P11473). Put plainly: qHTS assay to identify small molecule agonists of the vitamin D receptor (VDR) signaling pathway (AID 743222; calls by dose curve). The method in brief:
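VDR-bla cells plated 4 h at 37 C, then exposed to compounds for 16 h at 37 C. Beta-lactamase reporter activity measured by fluorescence after 2 h room-temperature loading with LiveBLAzer B/G FRET substrate.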

Assay [8] shares this target. The experiment in a line: qHTS assay to identify small molecule antagonists of the vitamin D receptor (VDR) signaling pathway (AID 743223; active = well fitted inhibition curve with a large enough effect in the signal ratio in the repeat runs, not every such curve was filed as active; the % refers to the signal ratio). The method in brief: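 VDR-bla cells were plated, incubated 4 h at 37C, then given compound and 1alpha,25-dihydroxyvitamin D3 (3 nM final). After 16 h at 37C, LiveBLAzer B/G FRET substrate was added for 2 h at room temperature and fluorescence read.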

A short description of assay [9]: qHTS assay to identify small molecule agonists of the vitamin D receptor (VDR) signaling pathway - cell viability counter screen (AID 743224). Also: series mostly up to about 63 µM; nearly all actives have a fitted effect of over 50% in size. A digest of the protocol: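 VDR-bla cells, 4 h after plating, exposed to compounds for 16 h at 37C; viability then read in the same wells as CellTiter-Glo luminescence after 30 min at room temperature, following the bla FRET read.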

Assay [10] can be described thus: qHTS assay to identify small molecule antagonists of the vitamin D receptor (VDR) signaling pathway - cell viability counter screen (AID 743225). Also: nearly all actives have a fitted effect of over 50% in size. A digest of the protocol:
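VDR-bla HEK 293T cells, 4 h pre-incubation at 37C, then compound plus 1-alpha,25-dihydroxyvitamin D3 (3 nM final) for 16 h. After the beta-lactamase FRET read, CellTiter-Glo was added to the same wells; luminescence after 30 min at room temperature.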

Assay [11] can be described thus: qHTS assay to identify small molecule agonists of the NFkB signaling pathway (AID 1159509; active = well fitted curve in the direction sought with a large enough effect in the signal ratio in the repeat runs, not every such curve was filed as active; the % refers to the signal ratio; also: series mostly up to about 61 µM). A digest of the protocol:
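NFkB-bla ME-180 cells carry a beta-lactamase reporter under an NF-kB response element. They were plated overnight, then exposed to compounds for 5 h at 37 C. Read-out is LiveBLAzer FRET after 1.5 hr at room temperature (405 nm excitation; 460/530 nm emission).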

The nature of assay [12]: qHTS assay to identify small molecule agonists of the NFkB signaling pathway - cell viability counter screen (AID 1159515; calls by dose curve; also: series mostly up to about 61 µM; nearly all actives have a fitted effect of over 55% in size). A digest of the protocol: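 NFkB-bla ME-180 cells, 2,000/well, plated overnight at 37 C; compound added for 5 hr at 37 C. Viability read in the same wells as the bla reporter, by CellTiter-Glo luminescence after 30 min at room temperature.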
Assay [13] is described as follows: qHTS assay to identify small molecule agonists of the endoplasmic reticulum stress response signaling pathway (AID 1159516; active = well fitted activation curve with a large enough effect in the signal ratio in the repeat runs, not every such curve was filed as active; the % refers to the signal ratio). The method in brief: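 CellSensor ESRE-bla HeLa cells, 1,500 per well, plated overnight, then exposed to compounds for 5 hr at 37 C. Beta-lactamase reporter read with LiveBLAzer B/G FRET substrate after 2 hr at room temperature, 405 nm excitation, 460 and 530 nm emission.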

The nature of assay [14]: qHTS assay to identify small molecule agonists of the endoplasmic reticulum stress response signaling pathway - cell viability counter screen (AID 1159517; calls by dose curve). A digest of the protocol:
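HeLa cells carrying an ESRE-driven beta-lactamase reporter receive compound for 5 hr at 37 C. Cell viability is then gauged with CellTiter-Glo by luminescence, 30 min at room temperature.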

A short description of assay [15]: qHTS assay to identify small molecule antagonists of the retinoid-related orphan receptor gamma (ROR-gamma) signaling pathway - cell viability counter screen (AID 1159520). Also: nearly all actives have a fitted effect of over 50% in size. The method in brief:
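Cytotoxicity was read from cellular ATP (CellTiter-Glo luminescence) after 16 hr at 37 C with 1 uM doxycycline induction. The inducer was added 2 hr after compound transfer to Tet-on ROR gamma CHO cells.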

A short description of assay [16]: qHTS assay to identify small molecule agonists of the AP-1 signaling pathway - cell viability counter screen (AID 1159525; calls by dose curve; also: nearly all actives have a fitted effect of over 55% in size). The method in brief: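 Luminescent ATP readout (Cell Titer Glo, 30 min RT), normalised to DMSO and tetra n-octyl ammonium bromide controls. Cells were ME-180 AP-1-bla in 0.5% dialyzed FBS Opti-MEM, with a 5 h, 37 °C compound exposure.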
The nature of assay [17]: qHTS assay to identify small molecule agonists of the AP-1 signaling pathway (AID 1159526; calls by dose curve).
Assay [18] concerns the target Bile acid receptor (Homo sapiens) (UniProt Q96RI1). Put plainly: qHTS assay to identify small molecule agonists of the farnesoid-X-receptor (FXR) signaling pathway (AID 743220; active = well fitted activation curve with a large enough effect in the signal ratio in the repeat runs, not every such curve was filed as active; the % refers to the signal ratio). A digest of the protocol: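 Beta-lactamase reporter under UAS control in GeneBLAzer FXR HEK 293T cells (5000/well) measured with LiveBLAzer FRET substrate after 2 h at room temperature. Compound exposure lasted 16 h at 37C.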

Assay [19] concerns the target Nuclear receptor ROR-gamma (Homo sapiens) (UniProt P51449). The experiment in a line: qHTS assay to identify small molecule antagonists of the retinoid-related orphan receptor gamma (ROR-gamma) signaling pathway (AID 1159521). A digest of the protocol:
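Tet-on RORγ CHO cells carrying a ROR response element–luciferase reporter were pretreated with compounds for 2 h, then induced with 1 uM (final) doxycycline hyclate for 16 h at 37 C. Antagonism was read as decreased ONE-Glo luminescence.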

The target in assay [20] is Bile acid receptor (Homo sapiens) (UniProt Q96RI1). The experiment in a line: qHTS assay to identify small molecule antagonists of the farnesoid-X-receptor (FXR) signaling pathway (AID 743217; active = well fitted inhibition curve with a large enough effect in the signal ratio in the repeat runs, not every such curve was filed as active; the % refers to the signal ratio). The method in brief:
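FXR-UAS-bla HEK 293T cells (beta-lactamase reporter) given compound plus chenodeoxycholic acid (50 uM final), 16 h at 37C. LiveBLAzer B/G FRET substrate added for 2 h at room temperature; fluorescence read.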

Inconclusive results are not listed. A number with no mark means an inactive call. Activity calls are given as the source filed them. Unless noted, calls follow the shape of the dose curve; as a rule, active = well fitted curve in the direction sought with a large enough effect in the repeat runs; inconclusive = weak or mixed curves; inactive = no such curve, though single readings can be large; an effect the other way counts as inactive or inconclusive.

Bile acid receptor (Homo sapiens), sequence (Q96RI1 whole entry, looked up): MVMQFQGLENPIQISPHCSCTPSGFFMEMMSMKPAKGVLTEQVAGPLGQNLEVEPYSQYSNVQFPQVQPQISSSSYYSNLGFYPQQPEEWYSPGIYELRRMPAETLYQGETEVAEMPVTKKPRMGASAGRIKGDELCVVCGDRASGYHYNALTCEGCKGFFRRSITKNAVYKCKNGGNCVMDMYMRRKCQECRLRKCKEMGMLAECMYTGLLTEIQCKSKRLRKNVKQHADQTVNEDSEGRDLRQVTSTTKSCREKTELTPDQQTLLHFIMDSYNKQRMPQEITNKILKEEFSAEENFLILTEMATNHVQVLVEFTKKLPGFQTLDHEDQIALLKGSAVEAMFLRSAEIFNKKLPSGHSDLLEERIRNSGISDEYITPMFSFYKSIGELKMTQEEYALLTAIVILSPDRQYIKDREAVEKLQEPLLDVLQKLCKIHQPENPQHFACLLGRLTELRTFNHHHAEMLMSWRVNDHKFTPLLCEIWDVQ
Vitamin D3 receptor (Homo sapiens), sequence (P11473 whole entry, looked up): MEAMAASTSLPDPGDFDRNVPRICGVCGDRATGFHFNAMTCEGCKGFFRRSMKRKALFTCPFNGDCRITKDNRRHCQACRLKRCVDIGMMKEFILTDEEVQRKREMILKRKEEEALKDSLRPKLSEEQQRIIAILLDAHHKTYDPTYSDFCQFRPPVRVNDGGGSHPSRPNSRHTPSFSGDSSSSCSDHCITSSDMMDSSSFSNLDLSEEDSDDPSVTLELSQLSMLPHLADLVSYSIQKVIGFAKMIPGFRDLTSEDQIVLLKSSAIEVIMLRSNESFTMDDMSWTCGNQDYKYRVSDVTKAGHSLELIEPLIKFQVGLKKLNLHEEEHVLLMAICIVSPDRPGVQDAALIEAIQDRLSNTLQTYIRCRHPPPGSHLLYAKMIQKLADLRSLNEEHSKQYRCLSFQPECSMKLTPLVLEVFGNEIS
Peroxisome proliferator-activated receptor delta (Homo sapiens), sequence (Q03181 whole entry, looked up): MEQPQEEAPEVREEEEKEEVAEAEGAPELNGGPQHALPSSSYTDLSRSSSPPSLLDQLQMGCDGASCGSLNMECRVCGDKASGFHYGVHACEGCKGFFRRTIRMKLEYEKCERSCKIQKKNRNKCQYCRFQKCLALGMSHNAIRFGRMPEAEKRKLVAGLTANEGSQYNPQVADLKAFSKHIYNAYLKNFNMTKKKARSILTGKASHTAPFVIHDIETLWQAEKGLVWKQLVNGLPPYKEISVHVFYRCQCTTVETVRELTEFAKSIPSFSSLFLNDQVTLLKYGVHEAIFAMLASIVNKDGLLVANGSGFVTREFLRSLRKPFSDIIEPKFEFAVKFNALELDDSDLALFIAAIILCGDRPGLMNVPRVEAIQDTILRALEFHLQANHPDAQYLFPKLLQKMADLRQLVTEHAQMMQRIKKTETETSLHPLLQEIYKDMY

With `FC(F)(F)c1ccccc1`, the Potency result in [1], in assay [3], in assay [5], in assay [9], in assay [10] and in assay [15] was “inactive” each time. Also, the Potency entry in assay [17] was “inactive”. Besides, the compound was classed as inactive in assay [2], in [4], in assay [6], in assay [7], in [8] and in assay [11]. For the same compound, the compound was classed as inactive in assay [12], in assay [13], in assay [14] and in assay [16].
Turning to `CCC(=O)c1ccc2c(c1)N(CCCN(C)C)c1ccccc1S2`, the Potency in [1] is 29.8 µM (active). For the same compound, the compound was called inactive in assay [18], in assay [11], in assay [12], in assay [13] and in assay [14]. In addition, the Potency result in assay [15] and in assay [19] was “inactive” throughout.
On to `CN(C)Cc1ccccc1`, for which the Potency entry in assay [1], in assay [3], in assay [5], in [9], in [10] and in [15] was “inactive” each time. In assay [17], the Potency entry is “inactive”. In addition, the compound was called inactive in assay [2], in assay [4], in assay [6], in assay [7], in assay [8] and in assay [11]. Further, the call in [12], in assay [13], in assay [14] and in assay [16] was inactive.
With `OC[C@H]1O[C@@H](O[C@H]2[C@H](O)[C@@H](O)[C@H](O)O[C@@H]2CO)[C@H](O)[C@@H](O)[C@H]1O`, the Potency result in assay [1], in assay [3], in assay [5], in assay [9], in assay [10] and in [15] was “inactive” each time. In addition, in assay [17], the Potency entry was “inactive”. Besides, the result in assay [2], in [4], in [20], in assay [18], in assay [6] and in assay [11] was inactive. Also, the compound was called inactive in assay [12], in [13], in assay [14] and in [16].
For `O=C1C=CC(=O)O1`, the Potency entry in assay [1], in [3], in [5], in assay [9], in assay [10] and in assay [15] was “inactive” in each case. Also, the Potency entry in assay [17] was “inactive”. For the same compound, the compound was called inactive in assay [2], in assay [4], in assay [20], in assay [18], in assay [6] and in [7]. The call in assay [8], in assay [11], in assay [12], in [13], in assay [14] and in assay [16] was inactive.
As to `C=Cc1ccccc1`, the Potency entry in assay [1], in [3], in assay [5], in assay [9], in [10] and in assay [15] was “inactive” throughout. The Potency result in assay [17] is “inactive”. The result in [2], in assay [4], in [6], in [7], in [8] and in assay [11] was inactive. Moreover, the call in assay [12], in [13], in assay [14] and in assay [16] was inactive.
For the compound `COC(=O)/C=C(/C)N`, the Potency result in assay [1], in assay [3], in assay [5], in [9], in assay [10] and in assay [15] was “inactive” in each case. The Potency entry in assay [17] was “inactive”. In addition, the outcome in [2], in assay [4], in assay [18], in [6], in assay [7] and in assay [8] was inactive. Besides, the compound was called inactive in assay [11], in assay [12], in [13], in assay [14] and in [16].
In the case of `CCOC(=O)c1ccccc1O`, the Potency entry in assay [1], in assay [3], in assay [5], in assay [9], in [10] and in assay [15] was “inactive” in each case. Moreover, in assay [17], the Potency result is “inactive”. Also, the result in assay [2], in assay [4], in assay [6], in assay [7], in assay [8] and in assay [11] was inactive. Further, the outcome in assay [12], in assay [13], in assay [14] and in [16] was inactive.
In the case of `Clc1cccc(-c2cc(Cl)cc(Cl)c2)c1`, the Potency entry in assay [1], in assay [3], in assay [9], in assay [10], in assay [15] and in [19] was “inactive” each time. The result in assay [6], in assay [7], in assay [8], in assay [11], in assay [12] and in assay [13] was inactive. In [14], the compound was called inactive.
Consider `COC(=O)C(C)O` (stereo unspecified), for which the Potency result in assay [1], in assay [3], in assay [5], in [9], in [10] and in [15] was “inactive” in each case. The Potency entry in assay [17] was “inactive”. Further, the call in assay [2], in [4], in [20], in assay [18], in assay [6] and in assay [7] was inactive. For the same compound, the result in assay [11], in assay [12], in assay [13], in assay [14] and in [16] was inactive.
With `C1CSCCS1`, the Potency result in assay [1], in assay [3], in [5], in assay [9], in assay [15] and in assay [17] was “inactive” each time. The result in [2], in assay [4], in assay [6], in assay [7], in [11] and in [12] was inactive. Further, the compound was classed as inactive in [13], in assay [14] and in assay [16].
On to `NCCC(O)(P(=O)(O)O)P(=O)(O)O`, for which the Potency result in assay [1], in [3], in assay [5], in [10], in [15] and in [17] was “inactive” each time. The call in assay [2], in assay [4], in [18], in assay [6], in assay [11] and in [12] was inactive. Also, the call in assay [13], in [14] and in assay [16] was inactive.

Source of the values: PubChem BioAssay (Tox21).
